Giardia FBPA inh-1: inhibitors of Giardia lamblia fructose-1,6-bisphosphate aldolase | AID 2451 | 290,000 compounds, 0.71% hits | A8B2U2 | Potency, µM (doses to about 59.6 µM), for inactives: top-dose activity, negative = inhibition, actives largely listed as inhibitors | purified Giardia FBPA; note: % is set by controls: 0 for no effect and ±100 for the full control effect; nearly all actives have a fitted effect of over 55% in size
Target sequence (A8B2U2 whole entry, looked up): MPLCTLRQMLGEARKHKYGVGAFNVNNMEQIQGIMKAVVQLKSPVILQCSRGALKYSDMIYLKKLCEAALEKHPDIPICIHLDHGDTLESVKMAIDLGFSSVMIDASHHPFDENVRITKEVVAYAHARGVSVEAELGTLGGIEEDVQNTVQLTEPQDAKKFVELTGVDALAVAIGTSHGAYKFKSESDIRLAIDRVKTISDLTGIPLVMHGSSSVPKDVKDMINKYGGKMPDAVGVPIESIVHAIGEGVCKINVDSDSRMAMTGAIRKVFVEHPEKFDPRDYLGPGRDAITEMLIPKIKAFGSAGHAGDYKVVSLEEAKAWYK
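40 nM FBPA preincubated 10 min at RT with compound (up to 57.5 uM final), then substrate plus GAPDH/TPI/NAD/arsenate coupling and diaphorase/resazurin added. Fluorescence read after 20 min at RT, 525/598 nm.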
RE007 growth inh: less growth of the S. pombe RE007 Vpr strain. 360,000 compounds, 0.21% hits. Potency, µM (titrated, usually from 92.2 µM), for inactives: at the top dose activity change, negative = less growth, actives largely listed as inhibitors. S. pombe RE007 Vpr strain, BacTiter-Glo ATP luminescence, 24 h. AID 651644; active = well fitted falling curve with a large enough effect; inconclusive = small, poorly fitted or top-dose-only effect; inactive = no such curve, though single readings can be large or run the other way; note: % is set by controls: 0 for no effect and ±100 for the full control effect; nearly all actives have a fitted effect of over 50% in size
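Fission yeast RE007 carrying one integrated HIV-1 vpr copy, seeded at OD 0.01 in PMG+AL medium with 23 nL pinned compound. Grown 24 h at 30 degrees; viability read by BacTiter-Glo luminescence after 5 min.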
TbPYK inhibitor: inhibitors of Trypanosoma brucei pyruvate kinase; TbPYK enzyme, Kinase-Glo Plus ATP luminescence, 45 min; Potency, µM (highest dose often 76.8 µM), inactives show at the top dose activity, negative = inhibition, hits mostly inhibitors; 410,000 compounds, 0.12% hits; AID 624173; note: % is set by controls: 0 for no effect and ±100 for the full control effect; nearly all actives have a fitted effect of over 50% in size
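Luminescent Kinase-Glo Plus end-point after 45 min room-temperature reaction of T. brucei pyruvate kinase started with 130 uM ADP (final). Buffer TEA 50 mM pH 7.2 with KCl, MgCl2, BSA, Tween-20; titration-based qHTS with fitted concentration-effect curves.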
SARS PLpro yeast: inhibitors of SARS-CoV papain-like protease in yeast; Potency, µM (doses to about 32.9 µM), for the others: at the highest dose activity, positive = growth rescue, actives largely listed as activators; S. cerevisiae expressing SARS-CoV PLpro, growth rescue; 330,000 compounds, 0.19% hits; calls by dose curve; note: 0% is about no effect; nearly all actives have a fitted effect of over 55% in size
LmPK inhibitor: LmPK (Leishmania mexicana) enzyme inhibition | Q27686 | purified LmPK, Kinase-Glo ATP luminescence, 1 h | Potency, µM (doses to about 57.5 µM), for the others: at the highest dose activity change, negative = inhibition, actives largely listed as inhibitors | 290,000 compounds, 0.37% hits | AID 1721; note: % is set by controls: 0 for no effect and ±100 for the full control effect
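Screened at intermediate enzyme activity to detect both inhibitors and activators: LmPK at 0.1 nM, with a 0.5 nM enzyme column as activation reference. PEP 0.5 mM, ADP 0.1 mM; ATP detected by luminescence after 1 h.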
Giardia growth: blocks growth of Giardia lamblia trophozoites. shares compounds with Giardia FBPA inh-1. Giardia lamblia trophozoite growth inhibition. Potency, µM (doses to about 57.5 µM), for inactives: at the top dose activity change, negative = inhibition, most hits filed as inhibitors. 1,500 compounds, 5% hits. AID 2785;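 note: trophozoites exposed to compound for 48 h at 37 °C; % is set by controls: 0 for no effect and ±100 for the full control effect; nearly all actives have a fitted effect of over 70% in size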
Mammalian tox: counter-screen for Giardia aldolase inhibitors: mammalian cell toxicity; shares compounds with Giardia FBPA inh-1; mammalian cell viability counter-screen, qHTS; Potency, µM (titrated, usually from 57.5 µM), inactives show at the top dose viability change, negative = toxicity, most hits filed as inhibitors; 1,500 compounds, 4% hits; AID 2786;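 note: Chinese hamster ovary cells used as mammalian cytotoxicity surrogate; viability measured as cellular ATP by luminescence; compound exposure lasted 48 h before reading; % is set by controls: 0 for no effect and ±100 for the full control effect; nearly all actives have a fitted effect of over 60% in size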
Giardia FBPA inh-2: confirmation of Giardia fructose-bisphosphate aldolase inhibitors. shares compounds with Giardia FBPA inh-1. purified Giardia aldolase enzyme activity, qHTS. Potency, µM (highest dose often 57.5 µM), for the others: at the top dose activity change, negative = inhibition, usual class: inhibitors. 1,500 compounds, 5% hits. AID 2787; note: % is set by controls: 0 for no effect and ±100 for the full control effect; nearly all actives have a fitted effect of over 45% in size
Rabbit FBPA inh: selectivity test for Giardia aldolase inhibitors: rabbit aldolase. shares compounds with Giardia FBPA inh-1. Rabbit muscle FBPA enzyme inhibition, selectivity counter-screen. Potency, µM (series often up to 57.5 µM), without a hit: at the top dose activity, negative = inhibition, usual class: inhibitors. 1,500 compounds, 4% hits; note: % is set by controls: 0 for no effect and ±100 for the full control effect; nearly all actives have a fitted effect of over 60% in size
GAPDH coupling: GAPDH inhibition flagged for Giardia aldolase hits; shares compounds with Giardia FBPA inh-1; GAPDH coupling enzyme counterscreen, biochemical, qHTS; Potency, µM (doses to about 57.5 µM), for inactives: at the highest dose activity change, negative = inhibition, usual class: inhibitors; 1,500 compounds, 6% hits; AID 2795; note: % is set by controls: 0 for no effect and ±100 for the full control effect; nearly all actives have a fitted effect of over 55% in size
* hit, by the source's call; ? = inconclusive; . = no result shown; [ ] = another dose, or the depositor's remark. Compounds with a hit are over-represented: about 1.1% of the library has one in this group of screens. Unless noted, calls come from the whole dose curve; as a rule, active = well fitted curve in the direction sought with a large enough effect; inconclusive = small, poorly fitted or top-dose-only effect, or another doubt; inactive = no such curve, though single readings can be large; an effect the other way counts as inactive or inconclusive. Potency is the fitted concentration of half-maximal effect.

SMILES | Giardia FBPA inh-1 | RE007 growth inh | TbPYK inhibitor | SARS PLpro yeast | LmPK inhibitor | Giardia growth | Mammalian tox | Giardia FBPA inh-2 | Rabbit FBPA inh | GAPDH coupling
O=C(c1ccc2c(c1)N(Cc1ccccc1F)C(=O)c1ccccc1S2=O)N1CCN(c2ccccc2)CC1 (stereo unspecified) | . | . | 1% | . | . | . | . | . | . | .
CN(CC(=O)Nc1ccccc1Br)Cc1nc2ccccc2c(=O)[nH]1 | 20µM* | 12% | 0% | 0% | 2% | -2%[10.4 µM] | -16% | 0% | -7% | ?
O=C(NC1CCCCCC1)C(=S)NC1CCCCC1 | 18µM* | -1% | -1% | 0% | 4% | ? | 7% | -8% | 1% | 3%
CC(OC(=O)c1cccc(-n2cnnn2)c1)C(=O)NCc1ccccc1 (stereo unspecified) | . | 3% | 7% | 3% | . | . | . | . | . | .
CC(=O)N1CCc2cc(S(=O)(=O)NC(CC(C)C)C(=O)Nc3cc(C)cc(C)c3)ccc21 (stereo unspecified) | . | . | -11% | . | . | . | . | . | . | .
COc1cccc(C(=O)Nc2ccccc2-c2nc(-c3ccc(C)cc3)no2)c1 | . | . | -5% | . | . | . | . | . | . | .
Cc1cnc(C(=O)Nc2nccs2)cn1 | 20µM* | -13% | -14% | 3% | -22% | -9% | 18% | 3% | 2% | 11%
CCn1c(SCC(=O)c2ccc(O)c(O)c2)nnc1-c1ccccc1OC | 3.2µM* | 2% | -11% | 2% | 0% | ? | -1% | -24% | -18% | 0%
CC(C)(C)CC(C)(C)NCC(=O)Nc1c2c(nc3ccccc13)CCC2 | 4.5µM* | -12% | 9% | -1% | 3% | 73% | 3% | 7% | 12% | 10%
Cc1ccnc(NC(c2cccnc2)c2ccc3cccnc3c2O)c1 (stereo unspecified) | -10% | -13% | 125% | -3% | 3% | . | . | . | . | .
Cc1cc(SCNC(=O)c2ccccc2)ncn1 | 14µM* | 5% | -14% | -1% | 11% | ? | -12% | 2% | 12% | 11%
O=C1CCSC2(C(=O)N(Cc3ccccc3)c3ccccc32)N1c1ccccc1 (stereo unspecified) | . | . | -12%[15.4 µM] | . | . | . | . | . | . | .
CCCCOc1c(Br)cc(CNCCCN2CCOCC2)cc1OC | 20µM* | 3% | -6% | -10% | -2% | ? | -9% | 3% | 3% | 8%
Cn1c(-c2ccc(F)cc2)cnc1NCc1ccccc1F | 28µM* | -9% | 6% | -9% | -8% | -9%[10.4 µM] | 2% | 1% | 3% | 11%
Clc1ccc(OCc2nn[nH]n2)cc1 | ? | 3% | 8% | 4% | 4% | . | . | . | . | .
O=c1[nH]cc(I)cc1I | 10µM* | . | 0% | -1% | 0% | -28% | 13% | -8% | 3% | -3%
C=CCn1c(O)c(N=NC(=S)Nc2ccccc2F)c2ccccc21 | -9% | -3% | 1% | -2% | -9% | . | . | . | . | .
CCCCCCCC(=O)N/N=C(\C)c1ccc(N)cc1 | 3% | . | . | -7% | 18% | . | . | . | . | .
COc1ccc(OC)c(/C=N/NC2=NS(=O)(=O)c3ccccc32)c1 | 16µM* | -7% | -13% | -1% | 0% | -17%[10.4 µM] | -4% | 1% | 8% | 10%
CCCC(=O)O[C@]1(C(=O)COC(=O)CC)[C@@H](C)C[C@H]2[C@@H]3CCC4=CC(=O)C=C[C@@]4(C)[C@@]3(F)[C@H](O)C[C@@]21C | . | . | 6% | . | . | . | . | . | . | .

Assay outcomes deposited in PubChem BioAssay by National Center for Advancing Translational Sciences (NCATS).
